Results as given in ChEMBL document CHEMBL3988442, “University of Dundee, Small-Polar-MMV Screening Library” (2021).
Among all 48,000 compounds or so, about 13,000 (27%) showed an effect of 50% or more. The list shows a part of the results.

Tested on: Wolbachia pipientis
Experiment: Anti-Wolbachia Cell-Based Screen
Format: functional
Design: scale not given: in the data most compounds retested in dose-response had high values
Conditions: 5 µM

| SMILES | Percent Effect [%] |
| --- | --- |
| Cc1n[nH]cc1CNC1(c2ccc(Br)cc2)CC1 | -6.578 |
| Cc1ccc(-n2cc(CN3CCOCC3)c(-c3cccc(C)c3)n2)cc1 | 0.1947 |
| OCCN1CCN(Cc2cn(-c3ccccc3)nn2)CC1 | -6.326 |
| CCN1CCC(CNC(=O)C(c2ccccc2F)N(C)C)(N(C)C)CC1 (stereo unspecified) | 4.874 |
| CCC(C)N(Cc1ccncc1)C(=O)CCC(=O)OC (stereo unspecified) | -41.55 |
| COc1ccnc(N2CCN(C(=O)c3csc(C)n3)CC2)n1 | -2.798 |
| Cc1cc(C)n(CC2CCCN2CC(=O)Nc2nncs2)n1 (stereo unspecified) | -0.6534 |
| CC(=O)N[C@@H]1Cc2ccccc2[C@H]1Nc1cc(C2CC2)ncn1 | -3.919 |
| CN(C)CCNC(=O)C1Cc2nc(-c3ccccc3)sc2N1CC1CC1.O=C(O)C(F)(F)F (stereo unspecified) | 101.2 |
| CN(C)Cc1nnc(C2CCN(c3ncccc3Cl)CC2)n1C1CC1 | -16.88 |
| O=C(c1ccc2c(c1)CCCC2)N1CCCC(n2cncn2)C1 (stereo unspecified) | 100.2 |
| CN(C)C1COC2(CCN(C(=O)c3cccnc3)CC2)C1 (stereo unspecified) | -11.3 |
| CC(C)S(=O)(=O)N1CCCC(c2cccc(C(=O)O)c2)C1 (stereo unspecified) | 13.9 |
| CCN(C)CCNC(=O)Cc1nc(-c2ccco2)oc1C | -18.21 |
| COCCNC(=O)c1cnc(C)nc1C | -12.85 |
| COc1ccc(C2CCCCCN2Cc2cn(C)nc2C)cc1 (stereo unspecified) | 97.09 |
| Cc1cc(N2CCCN(Cc3ccc(C)o3)CC2)ccn1 | -3.581 |
| COc1cccc(SCCCn2cnc3c(N)ncnc32)c1 | 97.7 |
| C[C@H](C(=O)N1Cc2ccccc2CC2(CCCN2C)C1)c1ccccc1 (stereo partly specified) | 111.3 |
| NC(=O)Nc1cc(F)ccc1SCC(F)F | -8.756 |
| O=C(CCNC(=O)c1ccoc1)Nc1cccc(F)c1 | 8.68 |
| CC(C1CCN(Cc2cnn(C)c2C2CC2)CC1)N1CCN(C)CC1 (stereo unspecified) | -5.459 |

| SMILES | Percent Effect [%] |
| --- | --- |
| Cc1ccc(CNCC2Cn3nnc(-c4cccc(F)c4)c3CO2)o1.O=C(O)C(F)(F)F (stereo unspecified) | -4.594 |
| COc1ccc(S(=O)(=O)Nc2cccnc2-n2cncn2)c(C)c1 | -3.562 |
| CNC(=O)c1cccc(CC2COCCN(Cc3ccc(C)o3)C2)n1 (stereo unspecified) | 193.8 |
| Cc1nc2c(c(=O)n1C)CN(C(=O)C1CCCN(C3CCCC3)C1)C2 (stereo unspecified) | -4.359 |
| CC(C)c1nccn1C1CCCN(C(=O)c2cccc3[nH]ncc23)C1 (stereo unspecified) | -3.235 |
| O=C(c1ccccc1N1CCOCC1)N1CCCC(n2cccn2)C1 (stereo unspecified) | -2.451 |
| COc1cccc(CN2CC(O)CN(C(=O)C3CCC3)CC2=O)c1OC (stereo unspecified) | 107.9 |
| O=C(CC1CC1)N1CCN(Cc2cccnc2)c2ncccc2C1.O=C(O)C(F)(F)F.O=C(O)C(F)(F)F | 108.8 |
| O=C(NCCc1nc(-c2ccccn2)no1)c1ccc(C2CCCO2)s1 (stereo unspecified) | 1.168 |
| CC(C)(C)C(=O)N1CCC(c2nc(O)cc(-c3ccccn3)n2)CC1 | -20.96 |
| COC(C)(C)CC(C)NCc1nncn1C1CCCCC1 (stereo unspecified) | -17.97 |
| CC(CNC(=O)Nc1ccc(C#N)cc1)N1CCc2ccccc21 (stereo unspecified) | 15.75 |
| O=C(NC1CC1)c1cccc(Oc2ccc3nncn3n2)c1 | 135.1 |
| CCOc1cc(F)ccc1NC(=O)NCC(c1cnn(C)c1)N(C)C (stereo unspecified) | 4.743 |
| Cc1cc(CNC(=O)C2CCN(CC(N)=O)CC2)cc(C)n1 | 2.597 |
| CC(CNC(=O)c1cc(-n2cccn2)ccn1)Cn1ccnc1 (stereo unspecified) | -5.602 |
| COc1cc2c(cc1CNC(=O)C(C)n1ccnc1C(C)C)CCC2 (stereo unspecified) | -11.78 |
| CN(Cc1cncnc1)[C@H]1CN(C(=O)c2ccco2)[C@@H]2CCCO[C@@H]21 | 83.44 |
| Cc1cc2cc(CNC(=O)c3cnn4c3OCCC4)ccc2[nH]1 | 3.624 |
| COC(=O)N1CCc2ccccc2C1C(=O)NCc1ccncc1 (stereo unspecified) | 5.289 |
| CC(C)N(C)Cc1cc(=O)n2c(n1)CN(C(=O)c1ccc[nH]1)CCC2 | 99.67 |
| O=C(CC1Cn2ncnc2NC1=O)Nc1ccc(F)c(F)c1 (stereo unspecified) | 110.9 |

| SMILES | Percent Effect [%] |
| --- | --- |
| CO[C@@H]1CN(S(=O)(=O)c2cn(C)cn2)[C@@H]2CCCO[C@@H]21.O=C(O)C(F)(F)F | 7.147 |
| CNS(=O)(=O)c1ccc(CN2CCCC2c2ccc(F)cc2)cc1 (stereo unspecified) | -2.722 |
| Cc1nc(C)n(CC(C)C(=O)N2CCC(N3CCC(O)CC3)CC2)n1 (stereo unspecified) | -19.51 |
| CC(C)Cc1cc(C(=O)NCCc2nnc(N)s2)n(C)n1 | 6.947 |
| O=C(C1CCCC1)N1CCC(Nc2ccncn2)CC1 | 23.24 |
| CCn1cc2c(n1)C(COCC1CC1)CN(C(=O)c1cc(C)on1)C2 (stereo unspecified) | -20.07 |
| COc1ccc(-c2nc(CN3CCCC(OC)C3)c(C)o2)c(F)c1 (stereo unspecified) | 6.893 |
| O=C(Cn1ccnc1)N1C[C@@H]2CC[C@H](Oc3cccc(F)c3)[C@@H]2C1 | 109 |
| Cn1ccc(C(=O)N2CCCC(Cc3cnc4ccccc4c3)C2)n1 (stereo unspecified) | 126.8 |
| Cc1nc(C)n(CC2CCCN(c3ncnc4sccc34)C2)n1 (stereo unspecified) | 4.886 |
| CC(=O)c1c(F)cccc1NC1CCN(C(=O)CC(C)C)CC1 | -2.175 |
| COCC(=O)NC1CC2(CCN(CCN(C)C)CC2)c2ccccc21 (stereo unspecified) | 87.88 |
| O=C(NCC1CCCO1)c1nc2c(s1)CCCN2C(=O)C1CC1 (stereo unspecified) | 108.2 |
| COCCNC(=O)[C@H]1CC[C@@H]2[C@@H](CCN2c2ncc(F)cn2)O1.O=C(O)C(F)(F)F | 0.7223 |
| Cc1cccc(-n2nc(CC(C)C)nc2CCCC(N)=O)c1 | 10.56 |
| CN(C)CCNC(=O)C1Cc2nc(-c3ccsc3)sc2N1CC1CC1.O=C(O)C(F)(F)F (stereo unspecified) | 106.6 |
| Cc1nn(C)cc1C(=O)N1CCCn2nc(CN3CC[C@H](F)C3)cc2C1 | 10.52 |
| O=C(CCn1cncn1)NC1CCS(=O)(=O)C1 (stereo unspecified) | 5.446 |
| Cn1cc(CN2CCCC3(CCN(c4nncs4)C3)C2)cn1.O=C(O)C(F)(F)F (stereo unspecified) | -2.653 |
| Cc1ccc(CNC(=O)c2nc3c(n2C)CCN(c2ncccn2)C3)o1 | 77.66 |
| Fc1cccc(Cl)c1CN1CCn2c(nnc2C2CC2)C1 | -25.63 |
| CC(C(=O)N1CCOCC1)S(=O)(=O)Cc1noc(C(C)(C)C)n1 (stereo unspecified) | -4.281 |
